Test [1] can be described thus: Cytotoxicity counterscreen for inhibitors of SARS-CoV-2 cell entry (AID 1645845). Further: nearly all actives have a fitted effect of over 50% in size. On activity change, negative = cytotoxicity: on the % scale 0 is the no-effect control and ±100 the full control effect. As to conditions: outcome: dose series up to 57.1 µM unless noted. The method in brief:
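ATP-content luminescence (ATPLite 1step, 15 min RT) read after 48 h compound exposure of Expi293F cells stably expressing human ACE2; normalized to cells-only wells and media-only wells.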

Test [2] is described as follows: Primary qHTS to identify inhibitors of SARS-CoV-2 cell entry (AID 1645846). Further: nearly all actives have a fitted effect of over 45% in size. As to conditions: SARS-CoV-2 pseudovirus cell entry assay, luminescence; activity change, negative = inhibition: at 57.1 µM (top of the series) unless noted. The method in brief: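 Data are normalized to wells receiving SARS-CoV-2-S pseudoparticles and those given bald particles. Entry signal was luciferase luminescence in stable hACE2 Expi293F cells, 48 hr post-infection, after 1 hr compound pretreatment.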

Inconclusive results are not listed. The source made the active and inactive calls. The call rests on the fitted dose curve. Square brackets hold non-standard residues; d marks the D form. Peptide text beside a SMILES is read from it.
Potency means the concentration at half of the fitted maximal effect.

Take `O=C(Cc1ccccc1)Nc1nnc(CCSCCc2nnc(NC(=O)Cc3ccccc3)s2)s1`: the Potency entry in test [1] and in test [2] was “inactive” in each case.
`C[C@]12CCCN1CC1=NNC(=O)c3cc(F)cc4[nH]c2c1c34`: in test [1], the Potency result is “inactive”. Also, in test [2], the activity change, negative = inhibition was -15.3%.
For `CC(C)C(=O)OCC(=O)[C@@]12O[C@H](C3CCCCC3)O[C@@H]1C[C@H]1[C@@H]3CCC4=CC(=O)C=C[C@]4(C)[C@H]3[C@@H](O)C[C@@]12C` the same measures were “inactive” and -13.1%.
Consider `Nc1nc(OC(c2ccc(-c3cccc(F)c3)cc2)C(F)(F)F)cc(-c2ccc(C[C@@H](N)C(=O)O)cc2)n1` (stereo not given in full), for which the Potency result in test [1] and in test [2] was “inactive” throughout.
As to `CNC(=O)[C@H]1O[C@@H](n2cnc3c(NCc4cccc(I)c4)nc(Cl)nc32)[C@H](O)[C@@H]1O`, the Potency result in test [1] and in test [2] was “inactive” each time.
On to `C[C@H](CCC(=O)O)[C@H]1CC[C@H]2[C@@H]3[C@@H](O)C[C@@H]4C[C@H](O)CC[C@]4(C)[C@H]3CC[C@]12C`, for which the Potency result in test [1] was “inactive”. Further, the activity change, negative = inhibition in test [2] was -16.5%.
Turning to `CCCCCCCCCCCCC[N+](C)(C)Cc1ccccc1`, the Potency in test [1] and in test [2] was 20 µM (active) throughout.
In the case of `CO[C@H]1O[C@@H]2O[C@@]3(C)CC[C@H]4[C@H](C)CC[C@@H]([C@H]1C)[C@@]24OO3`, the Potency result in test [1] is “inactive”. Also, the activity change, negative = inhibition in test [2] was -14.8%.
For the compound `COc1ccc(Cl)cc1-c1cc(=O)[nH]c(=S)n1CC(N)=O`, the Potency entry in test [1] is “inactive”. The activity change, negative = inhibition in test [2] is 4.69%.
`CCn1c(=O)c(-c2ccc(Cl)cc2Cl)cc2cnc(Nc3ccc(N4CCNCC4)c(F)c3)nc21`: the Potency result in test [1] and in test [2] was “inactive” throughout.
Consider `C/C=C1\NC(=O)[C@H]2CSSCC/C=C\[C@H](CC(=O)N[C@H](C(C)C)C(=O)N2)OC(=O)[C@H](C(C)C)NC1=O`, for which the Potency is 6.31 µM (active) in test [1] and 7.08 µM (active) in test [2].
As for `C[C@H](CCC(=O)O)[C@H]1CC[C@H]2[C@@H]3[C@H](O)C[C@@H]4C[C@H](O)CC[C@]4(C)[C@H]3CC[C@]12C`, the Potency entry in test [1] was “inactive”. Also, the activity change, negative = inhibition in test [2] is -12.9%.
Consider `CC1(C(=O)O)CCC2(C)CCC3(C)C(=CC(=O)C4C5(C)CCC(OC6OC(C(=O)O)C(O)C(O)C6OC6OC(C(=O)O)C(O)C(O)C6O)C(C)(C)C5CCC43C)C2C1` (stereo not given), for which the Potency result in test [1] and in test [2] was “inactive” throughout.
`C=C1/C(=C/C=C2\CCCC3(C)[C@@H]([C@H](C)/C=C/C=C/C(O)(CC)CC)CC[C@@H]23)C[C@@H](O)C[C@@H]1O` (stereo not given in full): the Potency entry in test [1] and in test [2] was “inactive” in each case.
Turning to `CCc1cc(/C(C)=N/OCc2ccc(C3CCCCC3)c(C(F)(F)F)c2)ccc1CN1CC(C(=O)O)C1`, the Potency entry in test [1] and in test [2] was “inactive” each time.
As for `O=C(/C=C/c1ccc(/C=C/C(=O)Nc2ccc(C3=NCCN3)cc2)cc1)Nc1ccc(C2=NCCN2)cc1`, the activity change, negative = cytotoxicity in test [1] was -2.26% [at 5.25 µM] (inactive). The activity change, negative = inhibition in test [2] was -24.3% [at 5.25 µM].
For `Cc1c[nH]c(/C=C2\C(=O)Nc3ccccc32)c1CCC(=O)O`, the Potency entry in test [1] was “inactive”. Besides, in test [2], the activity change, negative = inhibition was -20.8%.
Take `CS(=O)(=O)c1ccc(-c2nnc(/C=C/c3nnc(-c4ccc(C#N)cc4)o3)n2-c2ccccc2Cl)nc1`: the Potency entry in test [1] was “inactive”. Moreover, in test [2], the activity change, negative = inhibition was -12.6%.
`COC(=O)/C=C/C(=O)OC`: the Potency entry in test [1] was “inactive”. The activity change, negative = inhibition in test [2] was -4.67%.
With `Cc1cc(-c2cc(OC(=O)c3ccccc3)ccc2Cl)cc2nnc(Nc3ccc(OCCN4CCCC4)cc3)nc12`, the Potency result in test [1] is “inactive”. The activity change, negative = inhibition in test [2] was -21.1% [at 27.1 µM].
Consider `Cc1nc2cccc(N)c2c(=O)n1C1CCC(=O)NC1=O` (stereo not given), for which the Potency result in test [1] was “inactive”. Further, the activity change, negative = inhibition in test [2] was -12.7%.
For `Cc1cc(O)c(-c2ccc([C@@H](C)CN)cc2)c2c1[nH]c(=O)c1sccc12`, in test [1], the Potency result is “inactive”. In addition, the activity change, negative = inhibition in test [2] was -4.37%.
With `CC1=C(c2ccc(O)cc2)[C@H](c2ccc(OCCN3CCCCC3)cc2)Oc2cc(O)ccc21`, the Potency result in test [1] was “inactive”. The activity change, negative = inhibition in test [2] was -47.4%.
With `COc1cc2c(cc1OC)CN(CCc1ccc(-n3nnc(-c4cc(OC)c(OC)cc4NC(=O)c4cc(=O)c5ccccc5o4)n3)cc1)CC2`, the activity change, negative = cytotoxicity in test [1] was 2.79% [at 0.702 µM] (inactive). Further, the activity change, negative = inhibition in test [2] turned out to be 3.34% [at 0.702 µM].
For `CC1(C)O[C@@H]2C[C@H]3[C@@H]4CCC5=CC(=O)C=C[C@]5(C)[C@H]4[C@@H](O)C[C@]3(C)[C@]2(C(=O)CO)O1`, the Potency result in test [1] was “inactive”. Moreover, the activity change, negative = inhibition in test [2] is 4.23%.
Turning to `CC(C)C[C@@H]1NC(=O)[C@@H](C(C)C)NC(=O)[C@@H]2CCCN2C(=O)[C@@H](CC(=O)O)NC(=O)[C@@H](Cc2c[nH]c3ccccc23)NC1=O` (cyclo(L[dW][dD]P[dV])), the Potency result in test [1] is “inactive”. In addition, the activity change, negative = inhibition in test [2] was -6.47%.
Turning to `O=C(O)CCNc1cc(N2CCc3ccccc3CC2)nc(-c2cccnc2)n1`, the Potency result in test [1] and in test [2] was “inactive” in each case.
With `C[C@H](NC(=O)/C(C#N)=C/c1cccc(Br)n1)c1ccccc1`, the values for the Potency in test [1] and in test [2] were 28.2 µM (active) and 35.5 µM (active), respectively.
Take `O=C(/C=C/c1ccc(CN(CCO)CCc2c[nH]c3ccccc23)cc1)NO`: the Potency result in test [1] was “inactive”. Moreover, the activity change, negative = inhibition in test [2] is -7.55%.
As for `COc1ccc(-c2c(C)nn3c(NCCN4CCOCC4)cc(C)nc23)cc1OC`, the Potency result in test [1] was “inactive”. Further, in test [2], the activity change, negative = inhibition stood at 3.31%.

Source of the values: PubChem BioAssay (NCATS).
